Hit rate of the full screen: of about 350,000 compounds, about 31,000 (8.9%) were called active. About 15% were inconclusive and are not listed. Many of the other results were omitted from the sample, so actives are more common in it than they were. Unmarked numbers belong to inactive results. Calls come from the whole dose curve; as a rule, active = well fitted inhibition curve with a large enough effect; inconclusive = small, poorly fitted or top-dose-only effect; inactive = no such curve, though single readings can be large or run the other way.
Molecular target: Histone-lysine N-methyltransferase EHMT2 (Homo sapiens) (UniProt Q96KQ7)
Assay: qHTS Assay for Inhibitors of Histone Lysine Methyltransferase G9a; note: nearly all actives have a fitted effect of over 75% in size
Conditions: G9a H3K9 monomethylation, AlphaScreen, 2 h; series mostly up to 59 µM; activity, negative = inhibition: at the top concentration
Outline: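 G9a (20 nM) preincubated 15 min RT with compounds, then 500 nM biotinylated H3K9 peptide and 20 uM SAM added; 2 h RT reaction. Monomethyl-H3K9 product detected by AlphaScreen with anti-H3K9me1 antibody, streptavidin donor and anti-rabbit IgG acceptor beads.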
% is set by controls: 0 for no effect and ±100 for the full control effect; potency is the fitted concentration of half-maximal effect.

Chain of Histone-lysine N-methyltransferase EHMT2 (Homo sapiens) (Q96KQ7 913-1193 limits assumed): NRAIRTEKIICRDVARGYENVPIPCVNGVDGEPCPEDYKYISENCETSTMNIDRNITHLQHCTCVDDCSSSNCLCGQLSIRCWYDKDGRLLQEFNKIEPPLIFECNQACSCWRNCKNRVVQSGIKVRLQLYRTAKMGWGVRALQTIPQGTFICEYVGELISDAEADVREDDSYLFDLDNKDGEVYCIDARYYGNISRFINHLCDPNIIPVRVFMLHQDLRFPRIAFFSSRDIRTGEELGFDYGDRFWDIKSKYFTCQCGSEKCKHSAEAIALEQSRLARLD

SMILES | activity, negative = inhibition | Potency
CS(=O)(=O)N(CC(=O)Nc1ccc(F)cc1F)c1cccc([N+](=O)[O-])c1 | 1.69% | –
COc1ccc(OCc2cn3c(C)cc(C)nc3n2)cc1 | 2.35% [at 102 µM] | –
COC(=O)C1=C(C)Nc2ncnn2C1c1ccco1 (configuration not stated) | 3.2% [at 12.7 µM] | –
O=C(CNC(=O)C1COc2ccccc2O1)N/N=C/c1cc(Br)c(O)c(Br)c1 (configuration not stated) | – | 89.1 µM (active)
Cc1cc(C)c(NC(=O)CS(=O)CC(=O)Nc2cccnc2)c(C)c1 (configuration not stated) | -1.56% [at 102 µM] | –
CCOc1ccccc1CNS(=O)(=O)c1cc(-c2cc(C)no2)ccc1C | 36% [at 102 µM] | –
O=C(CN1CCSCC1)N/N=C/c1ccc(F)cc1F | – | 15.8 µM (active)
COc1ccccc1C1=CC(=O)C[C@H](c2ccc(F)cc2)C1 | -10.3% [at 0.501 µM] | –
CCc1nccn1S(=O)(=O)c1cc(Br)ccc1Br | 4.79% | –
COc1ccc(/C=C2/SC(=O)N(CCCCCC(=O)Nc3ccccc3C(=O)O)C2=S)cc1 | – | 35.5 µM (active)
O=c1c(-c2cccc(Cl)c2)c[nH]n1-c1ccccc1 | 3.35% [at 2.33 µM] | –
COCc1ccc(C(=O)N2CCc3c([nH]c4ccccc34)C2c2ccccn2)s1 (configuration not stated) | – | 31.6 µM (active)
Cc1c2cnn(-c3ccccc3)c(=O)c2c(C)n1CCCC(=O)N1CCN(C)CC1 | – | 79.4 µM (active)
O=C(CSc1nnc(-c2ccco2)n1CC1CCCO1)c1ccccc1 (configuration not stated) | – | 50.1 µM (active)
O=C(O)CSC(NC(=O)c1cccnc1)(C(F)(F)F)C(F)(F)F | – | 14.1 µM (active)
Cc1ccc(C(=O)NNC(=O)c2ccncc2)cc1S(=O)(=O)N1CCCCC1 | -0.102% | –
CCOc1ccc(N2C(=O)CSC2=NC#N)cc1 | -16.5% [at 12.7 µM] | –
CCOC(=O)C1CCN(C(=O)/C=C/c2cc(OC)c(OC)c(OC)c2)CC1 | 15.1% | –
COc1ccccc1NC(=O)COC(=O)c1ccccc1SCC(=O)N1CCCC1 | -3.4% | –
Cc1ccc(C(=O)NC(=S)NCc2cccnc2)cc1 | -24.2% [at 102 µM] | –
COc1ccc(CN2CCc3nc(Nc4ccccc4)ncc3C2)c(OC)c1OC | -1.92% | –
O=C(NCCCn1ccnc1)c1ccccc1F | 24.5% [at 102 µM] | –
CS(=O)(=O)Nc1cccc(C2=NN(C(=O)c3cccc(F)c3)C(c3cccs3)C2)c1 (configuration not stated) | -0.685% [at 102 µM] | –
O=C(c1cc(-c2ccc(Cl)s2)nc2ccccc12)N1CCOCC1 | 17% [at 12.7 µM] | –

SMILES | activity, negative = inhibition | Potency
CCOCCn1ccc2c(OCC(=O)NCc3ccc(C)cc3)cccc2c1=O | -1.84% | –
Cc1nnc(SCC(=O)N2CCc3ccccc32)n1-c1ccccc1 | -14.8% | –
CN(C)C(CNC(=O)c1cccc(S(=O)(=O)Nc2ccc(Br)cc2)c1)c1ccco1 (configuration not stated) | – | 50.1 µM (active)
CC1CCCCN1CC(=O)NCc1ccc2c(c1)OCO2 (configuration not stated) | 8.12% [at 12.7 µM] | –
NC(=S)N/N=C/c1ccc([N+](=O)[O-])cc1 | 1.02% [at 102 µM] | –
O=C(c1ccc2c(c1)N(Cc1ccccc1F)C(=O)c1ccccc1S2(=O)=O)N1CCOCC1 | -32.7% | –
O=C(CCCN1C(=O)/C(=C/c2ccco2)SC1=S)Nc1ccccc1 | -21.4% | –
Cc1ccccc1NC(=O)CN1C(=O)C(C)(C)c2ccccc21 | 13.1% | –
CC(Sc1nnc(C2CC2)n1C1CC1)C(=O)Nc1ccc(C(N)=O)cc1 (configuration not stated) | -5.65% [at 2.33 µM] | –
CN(CCc1ccccn1)C(=O)c1ccc(OC2CCN(Cc3ccccn3)CC2)cc1 | 24.7% [at 0.501 µM] | –
CC(C)N(Cc1nnc(-c2ccccc2Br)o1)C(=O)c1cc(Cl)nc2ccccc12 | -53.3% [at 12.7 µM] | –
CCOC(=O)/C=c1\s/c(=C\c2ccccc2OC)c(=O)n1CC(=O)N1CCOCC1 | -18.7% [at 102 µM] | –
COc1cc(OC)c2c(c1)OC(=O)CC2c1cc(OC)c(OC)c(OC)c1 (configuration not stated) | 29.5% [at 102 µM] | –
CC(C)c1ccc(S(=O)(=O)N2CCN(C(C)C(=O)NC3CCCC3)CC2)cc1 (configuration not stated) | -7.57% [at 2.33 µM] | –
Cc1nc2ccc(S(=O)(=O)NC(C(=O)NCc3ccccc3Cl)C(C)C)cc2s1 (configuration not stated) | 7.62% | –
COc1ccc(-n2nc(C(=O)NCC(=O)N3CCN(c4ccccc4OC)CC3)c3ccccc3c2=O)c(OC)c1 | – | inactive
COc1cc(/C=N/Nc2nn3cnnc3c3ccccc23)cc(OC)c1OC | -5.49% | –
COc1ccc2oc(=O)cc(CN3CCOCC3)c2c1 | 20.4% [at 0.501 µM] | –
OCCN(Cc1ccccc1)Cc1ccc(Cl)cc1 | – | 22.4 µM (active)
CCc1nnc(NC(=O)CCC(=O)N2CCN(c3cc(C)ccc3C)CC2)s1 | 74.2% [at 102 µM] | –
CN(C)CCCn1c(SCc2ccc(Cl)cc2)nnc1-c1ccncc1 | 14% [at 0.501 µM] | –
CCOc1ccc(S(=O)(=O)N2CCCCC2)cc1NC(=O)CN1CCCC1c1cccs1 (configuration not stated) | 19.5% [at 2.33 µM] | –
Cc1ccc(Cl)cc1N1CCN(C(=O)c2cccc3c(=O)c(C)c(-c4ccccc4)oc23)CC1 | – | 7.94 µM (active)

Source: PubChem BioAssay AID504332 (National Center for Advancing Translational Sciences (NCATS), 2011)
